PubChem BioAssay AID2391 (Southern Research Specialized Biocontainment Screening …, 2010)
Among all 310,000 compounds or so, about 410 (0.13%) were called active. Not shown: some 2% with an inconclusive outcome. The rule behind the calls is not given here. Only a sample is shown. Potency and affinity values are given separately.

Assay: inhibition of RSV-induced cytopathic effect – HEp-2 cells, primary 10 µM value included (AID 2391)
Conditions: at 10 µM, stronger effect = higher value

CPE inhibition, inactive:
O=C1CS/C(=N/N=C\c2ccn[nH]2)N1 6.91%, Cc1c(C(=O)O)cccc1-c1ccc(/C=N/n2cnnc2)o1 0.79%, COc1ccc(C(=O)OCC(=O)N(C)C2CCS(=O)(=O)C2)cc1Br (centres undefined) 1.57%, CCOC(=O)c1c(CC(C)C)csc1NC(=O)COC(=O)c1cc(OC)c(OC)cc1[N+](=O)[O-] 3.28%, C[C@@H]1NS(=O)(=O)[C@H]2C[C@@H]3C=C[C@]2(O3)[C@H]1OC(=O)Nc1ccc(C(F)(F)F)cc1[N+](=O)[O-] 0.31%, Cc1cc(C(=O)O[C@H]2[C@H](Cc3ccccc3)NS(=O)(=O)[C@H]3C[C@@H]4C=C[C@]23O4)ccc1[N+](=O)[O-] 1.3%, CCN(Cc1ccccc1)C(=O)Cc1c[nH]c2ccccc12 4.41%, O=[N+]([O-])c1ccc(-c2ccc(/C=N/O)o2)cc1 11.6%, Cc1ccc(-c2ccc(/C=N/NC(=S)Nc3ccccc3)o2)cc1[N+](=O)[O-] 17.4%, CC(=O)Nc1ccc(NC(=O)CSc2ccc(-c3ccc4c(c3)OCO4)nn2)cc1 3.37%, CCOC(=O)C1CCCN(c2c(Nc3ccc(C)c(C)c3)c(=O)c2=O)C1 (centres undefined) 1%, COc1cccc(OCCCN2CCN(S(=O)(=O)c3ccc(NC(C)=O)cc3)CC2)c1 3.71%, CCc1c(C(=O)Nc2cc(C)cc(C)c2)[nH]c(C)c1C(C)=O 2.64%, COc1ccc(C(CNC(=O)COc2ccccc2)N2CCCCC2)cc1 (centres undefined) 0.71%, COc1ccc(C(CNC(=O)Cc2ccccc2)N2CCCCC2)cc1 (centres undefined) -0.35%, NC(=O)c1ccsc1NC(=O)COC(=O)c1nc(Cl)ccc1Cl -1.24%, Oc1ccc(N2CCN(Cc3nc4ccccc4[nH]3)CC2)cc1 13.2%, c1ccc2[nH]c(CN3CCCCCC3)nc2c1 0.95%, c1ccc(N2CCN(c3nc4ccccc4[nH]3)CC2)nc1 -2.6%, COc1ccccc1N1CCN(Cc2nc3ccccc3[nH]2)CC1 1.74%, COC(CNS(=O)(=O)c1cccc2nonc12)OC 3.28%, CCN(CC(=O)Nc1c(F)cccc1F)C(=O)c1ccc(N2CCCCC2)c([N+](=O)[O-])c1 5.38%, Cc1csc(NC(=O)c2ccc[nH]c2=O)n1 0.61%, COc1ccc(OCCOC(=O)C(C)NS(=O)(=O)c2ccc(NC(C)=O)cc2)cc1 (centres undefined) 0.13%, CCOC(=O)N1CCN(CC(=O)Nc2nc3ccc(OC)cc3s2)CC1 10.2%, O=c1c2ccccc2nc(SCc2ccc([N+](=O)[O-])cc2)n1CCCO 4.2%, CCn1c(SCC#N)nc2ccccc2c1=O 1.07%, O=C(CSc1nc2ccccc2n1CC(=O)NCc1ccccc1)NCc1ccco1 -0.09%, Cn1c(SCC#N)nc2ccccc2c1=O 2.04%, CCC(Sc1nc2ccccc2c2nc3ccccc3n12)C(=O)NCc1ccco1 (centres undefined) -0.18%, Cc1cccc(C(=O)O/N=C/c2c(N3CCOCC3)n(C)c3ccccc23)c1 -0.89%, COC(=O)Cc1c(C)c2ccc(OC3CCCCC3=O)cc2oc1=O (centres undefined) 6.9%, CN(C)c1ccc(NC(=O)CSc2nc(C3CC3)nc3ccccc23)cc1 3.13%, CCC(C)NC(=O)c1nc2c(nnn2Cc2ccccc2Cl)c(=O)[nH]1 (centres undefined) 1.33%, CC1C2C(C)N(C)C(=O)N(C)C2N(C)C(=O)N1C (centres undefined) 2.07%, CC1(C(=O)Nc2nc3ccccc3s2)CC1(Br)Br (centres undefined) 9.49%, CCOc1ccc2nc(NC(=O)C(NS(=O)(=O)c3cccs3)C(C)C)sc2c1 (centres undefined) 19.6%, CCCC(=O)Nc1nc2ccc(OCC)cc2s1 2.67%, CCOc1ccc2nc(NS(=O)(=O)c3cccs3)sc2c1 1.43%, C/C(=N/NS(C)(=O)=O)c1ccc2ccccc2c1 -0.76%, CC(C)C(=O)Nc1cccc(-c2cnc3ccccc3n2)c1 -1.56%, O=C(NNC(=O)C1CC1c1ccccc1)Nc1ccccc1 (centres undefined) 1.51%, Cc1cc(N2CCOCC2)n2cc(-c3ccccc3)nc2n1 1.5%, Cc1cc(N2CCN(c3ccccc3Cl)CC2)n2cc(-c3ccccc3)nc2n1 5.23%, CCCC(=O)N/C(N)=N/c1nc(C)c2ccccc2n1 0.78%, N#CCCn1cc(CNC2CCC(O)CC2)c2ccccc21 (centres undefined) 2.18%, Cn1nc(SCC(=O)O)sc1=S -0.46%, Cc1ccc2cc(CN(CC3CCCO3)C(=S)NCc3ccco3)c(=O)[nH]c2c1 (centres undefined) 1.42%, Cc1ccc2cc(CN(Cc3ccco3)C(=S)NCC3CCCO3)c(=O)[nH]c2c1C (centres undefined) 2%, COc1ccc(C(=O)COC(=O)CCn2nnc(-c3cccs3)n2)cc1 1.36%, NC(=O)C1CCN(c2ccc(C(F)(F)F)cc2[N+](=O)[O-])CC1 16.8%, O=[N+]([O-])c1cc(C(F)(F)F)ccc1N1CCCC(O)C1 (centres undefined) 9.15%, COCC1CCN(C(=O)C2CCC(=O)N(Cc3cccc(F)c3)C2)CC1 (centres undefined) 2.17%, c1csc(-c2nn3c(Cn4nnc5ccccc54)nnc3s2)c1 26.6%, c1ccc(Cc2nn3c(Cn4cnc5ccccc54)nnc3s2)cc1 5.56%, Clc1cccc(-c2nn3c(Cn4cnc5ccccc54)nnc3s2)c1 34%, c1ccc2c(c1)ncn2Cc1nnc2sc(-c3ccncc3)nn12 -0.84%, c1cncc(-c2nn3c(Cn4cnc5ccccc54)nnc3s2)c1 15.6%, c1ccc2c(c1)nnn2Cc1nnc2sc(-c3ccncc3)nn12 1.65%, Cc1ccc[n+](C(C)C(=O)Nc2ccc(C)c([N+](=O)[O-])c2)c1 (centres undefined) 0.22%, COc1cccc(NC(=O)CNc2cc(S(=O)(=O)N3CCOCC3)ccc2N2CCCC2)c1 -0.7%, CC(C)(C)CC(=O)NC(=S)NCc1ccccc1 5.07%, CC(C)(C)C(=O)NC(=S)NCCc1ccccc1 2.62%, COc1ccc(/C(C)=N/OCC(=O)N=Nc2c(O)[nH]c3ccc(Br)cc23)cc1 4.9%, O=C(Nc1ccc(F)cc1F)C1CC(=O)N(Cc2ccccc2)C1 (centres undefined) 0.74%, CCc1c(C)nc2ncnn2c1N1CCC(C(=O)NCc2cccs2)CC1 11%, O=C(NC(=S)NNC(=O)c1ccccc1O)c1cccc([N+](=O)[O-])c1 16.2%, C=CCN1CC(c2nc3ccccc3n2CCOc2ccccc2)CC1=O (centres undefined) 0.6%, CCn1c(C2CC(=O)N(Cc3ccccc3)C2)nc2ccccc21 (centres undefined) 1.99%, Cn1c(SCC(=O)NC2CCCC2)nnc1-c1ccncc1 0.88%, COc1ccc(C(=O)Nc2cccc(C(=O)N3CCCCC3)c2)cc1 3.16%, CCc1ccccc1Nc1nc(N)nc(COC(=O)c2c(C)noc2C)n1 3.24%, Cc1ccccc1Nc1nc(N)nc(COC(=O)c2cccn2C)n1 4.72%, Cc1nn(-c2ccccn2)c(C)c1Oc1ccccc1O 0.08%, Cc1cc(C)nc(-n2nc(C)c(Oc3ccccc3O)c2C)n1 1.29%, CCC(=O)c1ccc(OCC(=O)N(C)CC(=O)Nc2cccc(F)c2)cc1 -0.9%, CC(=O)Nc1ccc2c3c(cccc13)CC2 3.08%, COc1ccc(NC(=O)[C@H](Cc2c[nH]c3ccccc23)NC(=O)[C@@H]2Cc3ccccc3CN2)cc1 1.35%, Cc1cccc(NC(=O)[C@H](Cc2c[nH]c3ccccc23)NC(=O)[C@@H]2Cc3ccccc3CN2)c1 3.9%, Cc1cc(N2CCOCC2)nc2ccc(NC(=O)CCC(=O)N3CCN(c4ccccc4F)CC3)cc12 13.8%, CC(NC(=O)COc1ccc(Br)cc1)C(=O)O (centres undefined) 0.8%, CN1CCN(C2=NC(=O)/C(=C/c3ccccc3OS(=O)(=O)c3ccccc3)S2)CC1 1.12%, O=C1N=C(N2CCOCC2)S/C1=C\c1ccc(OS(=O)(=O)c2ccccc2)cc1 0.11%, CC(=O)N1c2ccccc2N(Cc2ccc(C)cc2C)C(=O)C1(C)C 5.65%, Cc1cc(C)nc(NC(=O)c2c(F)c(F)c(F)c(C(=O)Nc3cc(C)cc(C)n3)c2F)c1 -2.23%, CCC(=O)N1CCN(c2cc3c(cc2F)c(=O)c(C(=O)O)cn3CC)CC1 0.7%, CCn1cc(C(=O)NCc2ccco2)c(=O)c2cc(F)c(N3CCN(C(=O)c4ccco4)CC3)cc21 0.76%, CCn1cc(C(=O)O)c(=O)c2cc(F)c(N3CCN(C(=S)NC(=O)c4ccccc4)CC3)cc21 -1.03%, CCn1cc(C(=O)NCc2ccncc2)c(=O)c2cc(F)c(N3CCN(C(=O)c4ccco4)CC3)cc21 4.28%, COc1ccccc1C1CCCN1Cc1nc(-c2cc3c(cc2Cl)OCO3)oc1C (centres undefined) 1.45%, CCOc1ccccc1-c1nc(CN2CCCC2c2nccs2)c(C)o1 (centres undefined) 5.15%, COCc1ccc(CN2CCCC(CO)(Cc3ccccc3C)C2)o1 (centres undefined) -0.94%, CCOC(=O)c1cnc(Cc2ccccc2)[nH]c1=O 1.25%, N#Cc1nc(COc2ccccc2Cl)oc1N1CCCC1 40.5%
